The results in this text go back to PubChem BioAssay (NCI).

Several values for one entry are separate records, joined by “and”; a condition that tells them apart may be missing. Equal values may be shown once. The panel holds about 83,000 compounds, 20% with a hit somewhere; the sample as a whole holds those more often.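 Assay: single dose, 48 h. Readout: percent growth (0 = no net growth; negative = cell death). Active: <10.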 Activity calls are given as the source filed them.

Test systems include HCT-15 colon; HT29 colon; SNB-75 CNS; SNB-19 CNS; U251 CNS; PC-3 prostate; SK-MEL-5 melanoma; UACC-62 melanoma; LOX IMVI melanoma; SK-MEL-28 melanoma; SK-MEL-2 melanoma; EKVX NSCLC; SN12C renal; UO-31 renal; TK-10 renal; ACHN renal; CAKI-1 renal; A498 renal; CCRF-CEM leukemia; MOLT-4 leukemia.
Holding throughout (test): NCI-60 one-dose screen, 48 h (100 = growth as untreated, 0 = no growth, -100 = all killed)
Holding throughout (settings): 10 µM unless noted

Consider `O=c1oc2c(Br)cc(Br)cc2cc1-c1cc(-c2ccc(-c3cc(-c4cc5cc(Br)cc(Br)c5oc4=O)nc(-c4cc5cc(Br)cc(Br)c5oc4=O)c3)cc2)cc(-c2cc3cc(Br)cc(Br)c3oc2=O)n1`, for which the growth was 111% (inactive) with HCT-15 colon; 90.8% (inactive) in the assay with HT29 colon; 105% (inactive) in the assay on SNB-75 CNS; 101% (inactive) in the assay with SNB-19 CNS; 107% (inactive) in the assay on U251 CNS; 97.5% (inactive) with PC-3 prostate. Also, the growth in the assay with SK-MEL-5 melanoma was 108% (inactive); in the assay with UACC-62 melanoma it was 102% (inactive); in the assay with LOX IMVI melanoma, 99.5% (inactive); in the assay on SK-MEL-28 melanoma, 112% (inactive); in the assay on SK-MEL-2 melanoma it was 101% (inactive); in the assay on EKVX NSCLC, 105% (inactive). Further, the growth with SN12C renal is 107% (inactive); with UO-31 renal, 80.6% (inactive); in the assay with TK-10 renal it was 107% (inactive); with ACHN renal, 103% (inactive); in the assay with CAKI-1 renal it was 110% (inactive); in the assay on A498 renal it was 95.9% (inactive). In addition, the growth with CCRF-CEM leukemia is 101% (inactive); in the assay on MOLT-4 leukemia, 102% (inactive).

In the case of `CC(=O)c1c(C)nc2ccccc2c1/C=C/c1cccc(C)c1`, the growth in the assay on HCT-15 colon is 31.3% (inactive); with HT29 colon it was 18.5% (inactive); in the assay on SNB-75 CNS, 60% (inactive); in the assay with SNB-19 CNS, 74.1% (inactive); in the assay on U251 CNS, 49.8% (inactive); in the assay on PC-3 prostate it was 65.8% (inactive). Further, the growth was 54.3% (inactive) in the assay with SK-MEL-5 melanoma; 47.8% (inactive) with UACC-62 melanoma; 42% (inactive) with LOX IMVI melanoma; 75% (inactive) in the assay with SK-MEL-28 melanoma; 36.2% (inactive) in the assay with SK-MEL-2 melanoma; 71.5% (inactive) with EKVX NSCLC. In addition, the growth in the assay with SN12C renal is 67.7% (inactive); in the assay with UO-31 renal, 56.4% (inactive); in the assay on TK-10 renal, 79.9% (inactive); with ACHN renal it was 73.7% (inactive); with CAKI-1 renal, 46.3% (inactive); in the assay with A498 renal it was 50.1% (inactive). Further, the values for the growth in the assay on CCRF-CEM leukemia and in the assay on MOLT-4 leukemia were 54.4% (inactive) and 31% (inactive), respectively.

In the case of `CCN(c1cc(-c2ccc(CN3CCC(/C=C/S(=O)(=O)c4ccccc4)CC3)cc2)cc(C(=O)NCc2c(C)cc(C)[nH]c2=O)c1C)C1CCOCC1`, the growth was 54.8% (inactive) in the assay with HCT-15 colon; 21.2% (inactive) in the assay on HT29 colon; 37.5% (inactive) with SNB-75 CNS; 80.1% (inactive) in the assay with SNB-19 CNS; 66.9% (inactive) in the assay with U251 CNS; 53.7% (inactive) in the assay with PC-3 prostate. The growth in the assay on SK-MEL-5 melanoma was 71.9% (inactive); in the assay on UACC-62 melanoma, 76.6% (inactive); in the assay on LOX IMVI melanoma it was 68.9% (inactive); in the assay with SK-MEL-28 melanoma, 97.9% (inactive); in the assay on SK-MEL-2 melanoma, 92.5% (inactive); with EKVX NSCLC, 87.4% (inactive). The growth with SN12C renal is 63.6% (inactive); with UO-31 renal it was 44.7% (inactive); in the assay with TK-10 renal, 121% (inactive); in the assay on ACHN renal, 80% (inactive); with CAKI-1 renal it was 51.4% (inactive); in the assay with A498 renal, 51.1% (inactive). Besides, the growth in the assay on CCRF-CEM leukemia is 38.2% (inactive); in the assay with MOLT-4 leukemia, 26.8% (inactive).

Consider `CCN(CC)CCOc1ccc(/C(=C(\Cl)c2ccccc2)c2ccccc2)cc1`, for which the growth in the assay on HCT-15 colon is -1.24% (active) and 0.736% (active); with HT29 colon it was -46.7% (active) and 7.7% (active); with SNB-75 CNS, 27.2% (inactive) and 31.5% (inactive); in the assay on SNB-19 CNS, 52.4% (inactive) and 86.6% (inactive); with U251 CNS it was 23.1% (inactive) and 72.8% (inactive); in the assay with PC-3 prostate it was 49.1% (inactive) and 91.3% (inactive). Besides, the growth in the assay on SK-MEL-5 melanoma was -97.4% (active) and -99.3% (active); in the assay on UACC-62 melanoma it was -54.2% (active) and 9.63% (active); with LOX IMVI melanoma, -42.7% (active) and 85.4% (inactive); in the assay with SK-MEL-28 melanoma, -28% (active) and -41.1% (active); in the assay with SK-MEL-2 melanoma, 7.89% (active); with EKVX NSCLC it was 47.7% (inactive) and 87.7% (inactive). Besides, the growth was 54.8% (inactive) and 75.6% (inactive) with SN12C renal; 24% (inactive) and 66.4% (inactive) in the assay with UO-31 renal; 111% (inactive) in the assay on TK-10 renal; 52.8% (inactive) and 81.3% (inactive) in the assay with ACHN renal; 41.3% (inactive) and 69.9% (inactive) with CAKI-1 renal; 77.1% (inactive) with A498 renal. In addition, the growth in the assay with CCRF-CEM leukemia is 28% (inactive) and 89% (inactive); with MOLT-4 leukemia it was 36.8% (inactive) and 91.6% (inactive).

For the molecule `CCCCC1COc2cccc3c2N1C=C/C3=C\C(=O)N(C)c1cccc(Cl)c1` (stereo not given), the growth was 99.4% (inactive) in the assay on HCT-15 colon; 109% (inactive) in the assay with HT29 colon; 93% (inactive) in the assay on SNB-75 CNS; 91.5% (inactive) with SNB-19 CNS; 101% (inactive) with U251 CNS; 89.6% (inactive) in the assay with PC-3 prostate. Also, the growth is 102% (inactive) with SK-MEL-5 melanoma; 85.9% (inactive) in the assay with UACC-62 melanoma; 99% (inactive) in the assay with LOX IMVI melanoma; 104% (inactive) in the assay on SK-MEL-28 melanoma; 121% (inactive) with SK-MEL-2 melanoma; 95.8% (inactive) in the assay on EKVX NSCLC. Besides, the growth in the assay with SN12C renal is 94.2% (inactive); in the assay on UO-31 renal, 78% (inactive); in the assay on TK-10 renal, 112% (inactive); in the assay on ACHN renal it was 98.5% (inactive); in the assay with CAKI-1 renal it was 78.9% (inactive); in the assay with A498 renal it was 94.6% (inactive). Moreover, the growth with CCRF-CEM leukemia was 97.2% (inactive); with MOLT-4 leukemia it was 86.6% (inactive).

As to `CC(=O)N1N=C(c2ccc(F)cc2)CC1c1sc(N(C)Cc2ccccc2)nc1Cl` (stereo not given), the growth with HCT-15 colon was 88.5% (inactive); with HT29 colon, 94.4% (inactive); in the assay with SNB-75 CNS it was 92.3% (inactive); in the assay on SNB-19 CNS it was 101% (inactive); in the assay on U251 CNS, 98.5% (inactive); in the assay with PC-3 prostate, 86.3% (inactive). Besides, the growth in the assay on SK-MEL-5 melanoma was 103% (inactive); in the assay with UACC-62 melanoma it was 81.2% (inactive); in the assay with LOX IMVI melanoma it was 96.4% (inactive); in the assay on SK-MEL-28 melanoma it was 114% (inactive); with SK-MEL-2 melanoma it was 96.1% (inactive); in the assay on EKVX NSCLC, 87.4% (inactive). For the same molecule, the growth with SN12C renal was 106% (inactive); with UO-31 renal, 74.6% (inactive); in the assay with TK-10 renal, 112% (inactive); in the assay with ACHN renal, 102% (inactive); in the assay on CAKI-1 renal it was 83.9% (inactive); in the assay on A498 renal, 104% (inactive). The growth was 96.4% (inactive) in the assay with CCRF-CEM leukemia and 99.7% (inactive) in the assay with MOLT-4 leukemia.
